Measurements reported in PubChem BioAssay (NCATS).
Records with an inconclusive call do not appear. A call without a number means that no potency is given here. Activity calls are given as the source filed them. Calls come from the whole dose curve; as a rule, active = well fitted inhibition curve with a large enough effect; inconclusive = small, poorly fitted or top-dose-only effect; inactive = flat fitted curve, though single readings scatter.

Experiments:
[1] = molecular target: Glutathione peroxidase 1 (Homo sapiens) (UniProt P07203); test: Primary qHTS Assay for Inhibitors of Recombinant Selenoprotein Glutathione Peroxidase 1 (GPX1) (AID 1845191); details: recombinant GPX1, GR-coupled NADPH fluorescence, 15 min; series mostly up to 48.8 µM
Sequence of Glutathione peroxidase 1 (Homo sapiens) (P07203 whole entry, looked up): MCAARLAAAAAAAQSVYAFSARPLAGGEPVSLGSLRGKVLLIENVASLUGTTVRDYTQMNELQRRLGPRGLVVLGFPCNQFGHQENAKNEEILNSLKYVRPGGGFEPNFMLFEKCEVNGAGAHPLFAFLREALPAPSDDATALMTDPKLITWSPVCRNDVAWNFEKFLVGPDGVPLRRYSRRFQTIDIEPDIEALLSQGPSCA
In short: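 GR-coupled readout: NADPH consumption tracked by fluorescence, ex 340/em 450 nm, at t=0 and after 15 min at RT. Final mix 10 nM GPX1, 1 mM GSH, 0.5 mM CHP, 0.5 mM NADPH, 100 nM GR, 0.01% BSA, following 30 min enzyme–compound preincubation.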

[2] = molecular target: Phospholipid hydroperoxide glutathione peroxidase GPX4 (Homo sapiens) (UniProt P36969); test: Primary qHTS Assay for Inhibitors of Recombinant Selenoprotein Glutathione Peroxidase 4 (GPX4) (AID 1845192); details: recombinant GPX4, GR-coupled NADPH fluorescence, 15 min; series mostly up to 50 µM
Sequence of Phospholipid hydroperoxide glutathione peroxidase GPX4 (Homo sapiens) (P36969 whole entry, looked up): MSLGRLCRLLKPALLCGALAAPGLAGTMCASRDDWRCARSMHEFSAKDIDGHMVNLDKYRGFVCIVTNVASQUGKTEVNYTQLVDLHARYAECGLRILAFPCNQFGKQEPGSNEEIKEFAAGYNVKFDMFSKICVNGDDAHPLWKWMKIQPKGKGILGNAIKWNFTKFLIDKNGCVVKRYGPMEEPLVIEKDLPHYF
In short: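 Steps: GPX4 plus compound, 30 min RT; add GR/GSH/NADPH master mix; start with cumene hydroperoxide; read 340/450 nm fluorescence at 0 and 15 min. Finals were 200 nM GPX4, 1 mM GSH, 0.5 mM CHP, 0.5 mM NADPH, 100 nM GR.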
Note: nearly all actives have a fitted effect of over 65% in size.

| Structure (SMILES) | Potency [1] | Potency [2] |
| --- | --- | --- |
| CCN1CC(CCN2CCOCC2)C(c2ccccc2)(c2ccccc2)C1=O (stereo not given) | inactive | inactive |
| Cc1cccc(C)c1NC(=O)CC12CCCN1CCC2 | inactive | inactive |
| O=C(CCBr)N1CCN(C(=O)CCBr)CC1 | inactive | inactive |
| CC(=O)NCc1c(I)c(NC(C)=O)c(I)c(C(=O)O)c1I | inactive | inactive |
| OC(CCN1CCCC1)(c1ccccc1)C1CCCCC1 (stereo not given) | – | inactive |
| C/C(=C(\CCO)SS/C(CCO)=C(\C)N(C=O)Cc1cnc(C)nc1N)N(C=O)Cc1cnc(C)nc1N | – | inactive |
| CCCNC(C)C(=O)Nc1c(C)csc1C(=O)OC (stereo not given) | inactive | inactive |
| CO[C@@]1(NC(=O)C(C(=O)O)c2ccc(O)cc2)C(=O)N2C(C(=O)O)=C(CSc3nnnn3C)CO[C@@H]21 (stereo not given in full) | inactive | inactive |
| CC(C)CCCC(C)CCCC(C)CCCCC(C)CCCC(C)CCCC(C)C (stereo not given) | inactive | inactive |
| CN[C@@H]1[C@@H](O)[C@@H](O[C@@H]2[C@H](O)[C@H](O[C@H]3OC(CN)=CC[C@H]3N)[C@@H](N)C[C@H]2N)OCC1(C)O (stereo not given in full) | inactive | inactive |
| O=C(/C=C/c1ccccc1)OCc1ccccc1 | inactive | inactive |
| O=C(c1ccccc1)C(O)c1ccccc1 (stereo not given) | inactive | inactive |
| O[C@@H]1CO[C@H]2[C@@H]1OC[C@@H]2O | inactive | inactive |
| CCCCCCCC(=O)OCC(COC(=O)CCCCCCC)OC(=O)CCCCCCC | inactive | inactive |
| Cc1c(NC(=O)c2cccnc2)c(=O)n(-c2ccccc2)n1C | inactive | inactive |
| Cn1cc(C(=O)[C@@H]2CCc3nc[nH]c3C2)c2ccccc21 | inactive | inactive |
